Only a selection was taken, and hits are over-represented in it overall.
mut p53 react: mutant p53 pathway reactivation. 1.5% of 28,000 active. SW480 PUMA-promoter luciferase. activation, % at 9.98 µM; in the data active means activation above about 52%; inconclusive means no clear call, values can overlap the other calls
NOMO-1 viab: STK33 inhibitor candidate reducing NOMO-1 cell viability | 7.5% of 37,000 active | AID 2330 | inhibition, % (concentration not given with the values) | NOMO-1 AML viability, CellTiter-Glo luminescence, 72 h; in the data active means inhibition above about 80%; inconclusive means no clear call, values can overlap the other calls
ID4 SMM: binders of human ID4 protein. P47928. small molecule microarray, Flag-ID4 binding, fluorescence F/B. calls only. 1.2% of 31,000 active. AID 624137; call rule not given here;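 further: a binder raises fluorescence above local background on the spot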
Target sequence (P47928 whole entry, looked up): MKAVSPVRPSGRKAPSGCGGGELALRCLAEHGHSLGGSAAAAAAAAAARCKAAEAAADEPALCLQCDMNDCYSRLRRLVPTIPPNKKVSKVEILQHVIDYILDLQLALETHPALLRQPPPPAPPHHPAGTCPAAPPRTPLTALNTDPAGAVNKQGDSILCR
STK33 inh: blocks human STK33 kinase activity | 0.44% of 27,000 active | ADP-Glo luminescence, MBP substrate | inhibition, % at 12.5 µM; in the data active means inhibition above about 20%; inconclusive means no clear call, values can overlap the other calls
Target sequence (Q9BYT3 whole entry, looked up): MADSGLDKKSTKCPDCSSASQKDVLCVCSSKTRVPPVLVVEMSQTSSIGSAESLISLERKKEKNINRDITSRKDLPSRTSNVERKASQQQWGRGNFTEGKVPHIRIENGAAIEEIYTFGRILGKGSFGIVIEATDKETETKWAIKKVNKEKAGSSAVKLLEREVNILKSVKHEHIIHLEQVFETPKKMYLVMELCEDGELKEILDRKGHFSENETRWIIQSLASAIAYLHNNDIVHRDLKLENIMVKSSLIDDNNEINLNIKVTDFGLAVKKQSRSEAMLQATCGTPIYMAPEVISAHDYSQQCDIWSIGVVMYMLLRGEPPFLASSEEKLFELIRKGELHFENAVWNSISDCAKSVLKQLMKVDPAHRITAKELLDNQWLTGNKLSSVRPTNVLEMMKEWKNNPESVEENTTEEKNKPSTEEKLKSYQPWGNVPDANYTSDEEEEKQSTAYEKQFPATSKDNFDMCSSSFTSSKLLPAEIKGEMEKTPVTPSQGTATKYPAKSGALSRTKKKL
Large screens that a line does not name were inactive; ! = not confirmed by another sample.

C[C@H]1CN([C@@H](C)CO)C(=O)Cc2cc(NS(=O)(=O)c3ccc(F)cc3)ccc2O[C@H]1CN(C)Cc1ccc(Oc2ccccc2)cc1	NOMO-1 viab 122.2 (no result: mut p53 react, ID4 SMM)
CC(=O)Oc1ccc(C(=O)NCc2nc(-c3ccccc3)no2)cc1	none
C[C@H](CO)N1C[C@H](C)[C@H](CN(C)C(=O)Nc2ccc(C(F)(F)F)cc2)Oc2c(NC(=O)c3ccc(-c4nccs4)cc3)cccc2C1=O	NOMO-1 viab 92.5 (no result: mut p53 react, ID4 SMM, STK33 inh)
C[C@H](CO)N1C[C@H](C)[C@@H](CN(C)C(=O)Nc2ccc(C(F)(F)F)cc2)Oc2c(NC(=O)Nc3cccc4ccccc34)cccc2C1=O	NOMO-1 viab 100 (no result: STK33 inh)
O=C(COc1ccc(Cl)cc1C1C2=C(CCCC2=O)NC2=C1C(=O)CCC2)Nc1ccc(Cl)cc1	NOMO-1 viab 116
Cc1cc(C)c2nc(-c3ccccn3)cc(C(=O)NCc3ccc(S(N)(=O)=O)cc3)c2c1	NOMO-1 viab 113
COc1ccc(S(=O)(=O)N(C)C[C@@H]2Oc3ccc(NC(=O)Nc4c(C)noc4C)cc3C(=O)N([C@H](C)CO)C[C@H]2C)cc1	none
C[C@@H]1CN([C@@H](C)CO)C(=O)c2cc(NC(=O)Nc3ccc(F)cc3)ccc2O[C@@H]1CN(C)Cc1ccc(Oc2ccccc2)cc1	NOMO-1 viab 117 (no result: mut p53 react, ID4 SMM)
C[C@@H]1CN([C@H](C)CO)C(=O)Cc2cc(NC(=O)Nc3ccccc3)ccc2O[C@H]1CN(C)Cc1ccc(Oc2ccccc2)cc1	none (no result: mut p53 react, ID4 SMM)
Cc1noc(C)c1S(=O)(=O)N(C)C[C@@H]1OCCCC[C@@H](C)Oc2ccc(NC(=O)Nc3ccccc3)cc2C(=O)N([C@@H](C)CO)C[C@@H]1C	none (no result: NOMO-1 viab, ID4 SMM, STK33 inh)
C[C@H]1CN([C@@H](C)CO)C(=O)c2cccc(NC(=O)Nc3ccccc3)c2O[C@@H]1CN(C)C(=O)Nc1ccc(C(F)(F)F)cc1	none (no result: mut p53 react, ID4 SMM, STK33 inh)
C[C@@H]1CN([C@@H](C)CO)C(=O)Cc2cc(NC(=O)Nc3ccc(C(F)(F)F)cc3)ccc2O[C@@H]1CN(C)Cc1ccc(Oc2ccccc2)cc1	NOMO-1 viab 127.6 (no result: mut p53 react, ID4 SMM)
CCOc1ccc(OCC(=O)Nc2ccc(C)cc2[N+](=O)[O-])cc1	none
Cc1ccc(S(=O)(=O)Nc2ccc3c(c2)C(=O)N([C@H](C)CO)C[C@H](C)[C@H](CN(C)S(=O)(=O)c2ccc(Cl)cc2)OCCCC[C@@H](C)O3)cc1	NOMO-1 viab 111 (no result: mut p53 react, ID4 SMM)
CC(C)CC#Cc1ccc2c(c1)O[C@H](CN(C)Cc1ccc3c(c1)OCO3)[C@@H](C)CN([C@@H](C)CO)S2(=O)=O	none (no result: NOMO-1 viab, STK33 inh)
C[C@H]1CN([C@@H](C)CO)C(=O)Cc2cc(NC(=O)CCN3CCOCC3)ccc2O[C@@H]1CN(C)Cc1ccc(C(=O)Nc2ccccc2N)cc1	none (no result: mut p53 react, ID4 SMM, STK33 inh)
C[C@@H]1CN([C@H](C)CO)C(=O)c2cc(NS(=O)(=O)c3ccc(Cl)cc3)ccc2O[C@@H]1CN(C)Cc1ccc(Cl)c(Cl)c1	NOMO-1 viab 90 (no result: mut p53 react, ID4 SMM, STK33 inh)
CS(=O)(=O)N1CCN(C(=S)NCc2ccco2)CC1	none
C/C=C/c1ccc2c(c1)O[C@H](CN(C)CC1CCOCC1)[C@@H](C)CN([C@@H](C)CO)S2(=O)=O	none (no result: mut p53 react, NOMO-1 viab, STK33 inh)
C[C@@H]1CN([C@H](C)CO)C(=O)Cc2cc(NC(=O)Cc3ccccc3)ccc2O[C@@H]1CN(C)C(=O)Nc1ccccc1	none
COc1ccc(S(=O)(=O)Nc2ccc3c(c2)CC(=O)N([C@@H](C)CO)C[C@H](C)[C@@H](CN(C)CC2CCCCC2)O3)cc1	NOMO-1 viab 109 (no result: mut p53 react, ID4 SMM)
Cc1ccccc1OCC(=O)Nc1ccc([N+](=O)[O-])cc1O	none
C[C@@H]1CN([C@@H](C)CO)C(=O)Cc2cc(NS(=O)(=O)c3ccc(Cl)cc3)ccc2O[C@@H]1CN(C)Cc1ccc(Cl)c(Cl)c1	NOMO-1 viab 123.8 (no result: mut p53 react, ID4 SMM)
O=C1S/C(=C\c2ccc(N3CCOCC3)o2)C(=O)N1c1ccccc1	NOMO-1 viab 132.2 (no result: mut p53 react, ID4 SMM, STK33 inh)
C[C@@H]1CN([C@H](C)CO)C(=O)c2cc(NC(=O)Nc3ccc(F)cc3)ccc2O[C@@H]1CN(C)Cc1ccc(Oc2ccccc2)cc1	NOMO-1 viab 124 (no result: mut p53 react, ID4 SMM, STK33 inh)
Cc1cc(C)c(C#N)c(SCCS(=O)(=O)c2nc3ccccc3s2)n1	NOMO-1 viab 128.2
C[C@H](CO)N1C[C@H](C)[C@H](CN(C)Cc2ccncc2)Oc2ccc(NC(=O)Nc3cccc4ccccc34)cc2C1=O	NOMO-1 viab 98 (no result: mut p53 react, ID4 SMM)
C[C@@H]1CN([C@@H](C)CO)C(=O)Cc2cc(NC(=O)NC3CCCCC3)ccc2O[C@@H]1CN(C)Cc1ccccc1	none
O=C1c2ccccc2-[n+]2ccc3c([nH]c4ccccc43)c21	NOMO-1 viab 99 (no result: ID4 SMM)
NCCCCCCNC(=O)[C@@H]1C[C@@H]2C(=O)N[C@@H](Cc3ccccc3)C(=O)N2[C@@H]1c1ccc(O)cc1	ID4 SMM active (no result: mut p53 react, NOMO-1 viab)
c1ccc(COc2ccc(NCCc3ccncc3)cc2)cc1	none (no result: mut p53 react, ID4 SMM, STK33 inh)
C[C@@H]1CN([C@@H](C)CO)C(=O)c2cc(NC(=O)Nc3ccc(C(F)(F)F)cc3)ccc2O[C@H]1CN(C)Cc1ccc(Cl)c(Cl)c1	NOMO-1 viab 115 (no result: mut p53 react, ID4 SMM)
COc1ccc(S(=O)(=O)Nc2ccc3c(c2)CC(=O)N([C@@H](C)CO)C[C@@H](C)[C@@H](CN(C)CC2CC2)O3)cc1	none
C[C@@H]1CN([C@@H](C)CO)C(=O)Cc2cc(NS(=O)(=O)c3ccc(F)cc3)ccc2O[C@@H]1CN(C)Cc1ccc(Cl)c(Cl)c1	NOMO-1 viab 95.8 (no result: mut p53 react, ID4 SMM)
C[C@@H]1CN([C@H](C)CO)C(=O)c2cc(NC(=O)Nc3ccccc3)ccc2O[C@@H]1CN(C)C(=O)Nc1cccc2ccccc12	NOMO-1 viab 90 (no result: mut p53 react, ID4 SMM, STK33 inh)
C[C@H]1CN([C@@H](C)CO)C(=O)c2cc(NC(=O)Nc3ccc4c(c3)OCO4)ccc2O[C@@H]1CN(C)Cc1ccc2c(c1)OCO2	none (no result: mut p53 react, ID4 SMM, STK33 inh)
C[C@H](CO)N1C[C@H](C)[C@@H](CN(C)Cc2ccncc2)Oc2ccc(NC(=O)Nc3ccc(C(F)(F)F)cc3)cc2C1=O	none (no result: mut p53 react, ID4 SMM, STK33 inh)
C[C@@H]1CCCCO[C@@H](CN(C)CC2CCCCC2)[C@@H](C)CN([C@H](C)CO)C(=O)c2cc(NS(=O)(=O)c3ccc(Cl)cc3)ccc2O1	NOMO-1 viab 97 (no result: mut p53 react, ID4 SMM)
COc1ccc(S(=O)(=O)Nc2ccc3c(c2)CC(=O)N([C@@H](C)CO)C[C@H](C)[C@H](CN(C)Cc2ccc(Oc4ccccc4)cc2)O3)cc1	none (no result: mut p53 react, ID4 SMM)
C[C@@H]1CN([C@H](C)CO)C(=O)Cc2cc(NS(=O)(=O)c3ccc(F)cc3)ccc2O[C@@H]1CN(C)CC1CCCCC1	none (no result: mut p53 react, ID4 SMM)
C[C@H]1CN([C@@H](C)CO)C(=O)c2cccc(NC(=O)c3ccncc3)c2O[C@H]1CN(C)C(=O)Nc1cccc2ccccc12	none (no result: STK33 inh)
C[C@@H]1CN([C@@H](C)CO)C(=O)c2cc(NS(=O)(=O)c3ccccc3)ccc2O[C@@H]1CN(C)Cc1ccc(Cl)c(Cl)c1	NOMO-1 viab 103 (no result: mut p53 react, ID4 SMM)
COc1ccc(CCNC(=O)C2OCCc3ccccc32)cc1OC (stereo unspecified)	ID4 SMM active
CC(C)n1cnc2c(NCc3ccccc3)nc(NCCO)nc21	mut p53 react 92, STK33 inh 35
